Hit rate of the full screen: of about 5,500 compounds, about 2,000 (36%) were called active. About 18% were inconclusive and are not listed. No stated cut-off is given here; in the data, active means normalized growth mostly below about 0.91 (no sharp cut-off); inconclusive means no clear call, values can overlap the other calls; inactive means mostly above about 0.92. This is one part of the list.
Test: chemical genetic growth profiling, strain panel (AID 1159580);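 further: tested at 20 µM; growth read once vehicle control cultures reached saturation at 30 °C; 1 = growth at the plate median or of vehicle wells; lower values mean less growth of the strain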
Settings: S. cerevisiae deletion strains, growth OD

Measured: normalized growth

CCOC(=O)c1ccc2oc3ccc(O)cc3c(=O)c2c1
inactive: locus YAL013W, strain DEP1, hits give low values 0.948 | locus YBR229C, strain ROT2, hits give low values 0.982 | locus YDL101C, strain DUN1, hits give low values 0.982 | locus YDL134C, strain PPH21, hits give low values 1 | locus YDR150W, strain NUM1, hits give low values 0.973 | locus YEL061C, strain CIN8, hits give low values 0.97 | locus YGR078C, strain PAC10, hits give low values 1 | locus YHR030C, strain SLT2, hits give low values 0.826 | locus YHR087W, strain rtc3, hits give low values 0.937 | locus YJL187C, strain SWE1, hits give low values 0.956 | locus YJR043C, strain POL32, hits give low values 0.977 | locus YJR075W, strain HOC1, hits give low values 1.01 | locus YKL190W, strain CNB1, hits give low values 0.979 | locus YLR039C, strain RIC1, hits give low values 1 | locus YLR058C, strain SHM2 (second series), hits give low values 0.988 | locus YLR085C, strain ARP6, hits give low values 0.864 | locus YLR262C, strain YPT6, hits give low values 0.99 | locus YML094W, strain GIM5, hits give low values 0.913 | locus YMR219W, strain ESC1, hits give low values 1 | locus YMR263W, strain SAP30, hits give low values 0.949 | locus YMR307W, strain GAS1, hits give low values 0.814 | locus YNL153C, strain GIM3, hits give low values 0.973 | locus YNL298W, strain CLA4 (second series), hits give low values 0.956 | locus YNL322C, strain KRE1, hits give low values 1.01 | locus YNR030W, strain Alg12, hits give low values 0.939 | locus YOL006C, strain TOP1, hits give low values 0.945 | locus YPL055C, strain LGE1, hits give low values 0.88 | locus YPL241C, strain CIN2, hits give low values 0.908 | locus YPR135W, strain CTF4, hits give low values 0.872

— PubChem BioAssay AID1159580 (chemical genetic matrix, 2015)
